The results in this text go back to the supplement of paper PMC9492666.

Where a name gives a salt, the structure may show the parent alone.
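Note: viability read out with the CCK-8 kit in 96-well plates, screening a set of 303 compounds acting on lipid metabolism targets.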

The subject of this assay is MDA-MB-231. Kind of assay: relative cell viability, compound alone, vs DMSO (fraction of DMSO control); higher = less growth inhibition. The following applies: 72 h.
As for `COc1ccc(-c2cc(=O)c3c(O)c(OC)c(OC)c(OC)c3o2)cc1OC`, the relative cell viability worked out at 0.82.

`Cc1c(C(=O)NN2CCCCC2)nn(-c2ccc(Cl)cc2Cl)c1-c1ccc(Cl)cc1` [Rimonabant] gave a relative cell viability of 0.817.

In turn, `CC(C)CCC[C@@H](C)[C@H]1CC[C@H]2[C@@H]3CCC4=CC(=NO)CC[C@]4(C)[C@H]3CC[C@]12C` [Olesoxime] showed a relative cell viability of 0.789.

In turn, `CC(C)=CCC[C@](C)(O)[C@H]1CC[C@]2(C)[C@@H]1[C@H](O)C[C@@H]1[C@@]3(C)CC[C@H](O)C(C)(C)[C@@H]3[C@@H](O)C[C@]12C` [(20S)-Protopanaxatriol] gave a relative cell viability of 1.

The molecule `Cc1nc2ccc(NCc3cccc(C(F)(F)F)c3)cc2n(CCNC(=O)CO)c1=O` showed a relative cell viability of 0.835.

For `CC(C)(Oc1ccc(CCNC(=O)c2ccc(Cl)cc2)cc1)C(=O)O` [Bezafibrate], the relative cell viability is 0.823.

As to `NC(=O)c1ncn([C@@H]2O[C@H](CO)[C@@H](O)[C@H]2O)c1N` [AICAR (Acadesine)], the relative cell viability came out at 0.892.

In turn, `Cc1cc(C)c(S(=O)(=O)N(CCc2cccc(Br)c2)Cc2ccc(-c3cccc(S(C)(=O)=O)c3)cc2)c(C)c1` showed a relative cell viability of 0.862.

As for `Cc1cnc(C(=O)NCCc2ccc(S(=O)(=O)NC(=O)NC3CCCCC3)cc2)cn1` [Glipizide], the relative cell viability turned out to be 0.817.

As to `CC(C)[C@H](N=C(NS(=O)(=O)c1ccc(Cl)cc1)N1C[C@H](c2ccccc2)C(c2ccc(Cl)cc2)=N1)C(N)=O`, the relative cell viability worked out at 0.893.

Regarding `Cc1cc(SCc2sc(-c3ccc(C(F)(F)F)cc3)nc2C)ccc1OCC(=O)O`, the relative cell viability was determined as 0.857.

As for `Nc1ccc(C(=O)O)c(O)c1` [Aminopar], the relative cell viability came to 0.911.

The molecule `Cc1nc(Nc2cnn(C3CCNCC3)c2)nc2c1N(C)C(=O)c1cc3ccccc3cc1N2C` showed a relative cell viability of 0.49.

With `O=C(O)CCCc1cc2cc(Cl)ccc2n1S(=O)(=O)c1ccc2ncsc2c1` [Lanifibranor], the relative cell viability stood at 1.07.

Consider `CCCCC[C@H](O)CC(=O)CCc1ccc(O)c(OC)c1` [6-Gingerol], for which the relative cell viability stood at 0.862.

In turn, `COCCNC(=O)Nc1ccc2nc(-c3cccs3)c(-c3cccs3)nc2c1` [Ac-CoA Synthase Inhibitor1] gave a relative cell viability of 0.91.

Turning to `O=C(/C=C/c1ccc(/C=C/C(=O)Nc2ccc(C3=NCCN3)cc2)cc1)Nc1ccc(C2=NCCN2)cc1`, the relative cell viability is 0.765.

The molecule `c1ccc([C@H]2CN3CCSC3=N2)cc1` [Levamisole hydrochloride] had a relative cell viability of 0.887.

Consider `CCCc1c(OCCCOc2ccc(OCC(=O)O)cc2)ccc(C(C)=O)c1O`, for which the relative cell viability was 1.07.

For the molecule `Nc1ncnc2c1ncn2[C@@H]1O[C@H](COP(=O)(O)O)[C@@H](O)[C@H]1O` [Adenosine 5'-monophosphate], the relative cell viability worked out at 0.81.

Molecule `Cc1ccc(CN(CC(O)COc2cccc3[nH]ccc23)C(C)(C)C)cc1` (stereo unspecified) registered a relative cell viability of 0.988.

`CC(C)(O)[C@@H]1Cc2cc3ccc(=O)oc3cc2O1` [marmesin] returned a relative cell viability of 0.866.

Molecule `O=C(Nc1ccccc1)c1cc([N+](=O)[O-])ccc1Cl` had a relative cell viability of 1.03.

Consider `CN(CCOc1ccc(CC2SC(=O)NC2=O)cc1)c1ccccn1` (stereo unspecified) [Rosiglitazone maleate], for which the relative cell viability was 0.86.

Molecule `CN(C(=O)n1cnc(-c2ccc[n+]([O-])c2)c1)C1CCCCC1` returned a relative cell viability of 0.934.

`CCOP(=O)(OCC)C(=Cc1cc(C(C)(C)C)c(O)c(C(C)(C)C)c1)P(=O)(OCC)OCC` gave a relative cell viability of 0.779.

Regarding `Cc1cccc(Nc2cc(Cl)nc(SCC(=O)O)n2)c1C` [Pirinixic Acid], the relative cell viability is 0.88.

`O=C1C(SCCO)=C(SCCO)C(=O)c2ccccc21` came in with a relative cell viability of 0.875.

In turn, `CC1=C[C@]2(O)O[C@@]3(CC2=C(C)C)[C@@H](C)CC[C@@H]13` [Curcumenol] came in with a relative cell viability of 0.863.

In the case of `CCCCCCCCCCCCCCOc1ccc(C(=O)O)o1`, the relative cell viability came out at 1.

`NC(=O)c1cccc(-c2cccc(OC(=O)NC3CCCCC3)c2)c1` had a relative cell viability of 1.02.

`Nn1nnc2ccccc21` [1-Aminobenzotriazole] yielded a relative cell viability of 0.937.

Turning to `O=c1cc(-c2ccc(O)c(-c3c(O)cc(O)c4c(=O)cc(-c5ccc(O)cc5)oc34)c2)oc2cc(O)cc(O)c12` [Amentoflavone], the relative cell viability was 0.812.

`NC(CO)C(=O)O` (racemic) [DL-Serine] came in with a relative cell viability of 0.77.

For `CCC(=O)O[C@]1(C(=O)SCF)[C@H](C)C[C@H]2[C@@H]3C[C@H](F)C4=CC(=O)C=C[C@]4(C)[C@@]3(F)[C@@H](O)C[C@@]21C` [Fluticasone propionate], the relative cell viability was determined as 0.813.

The molecule `C[C@H](CCC(=O)O)[C@H]1CC[C@H]2[C@@H]3CC[C@@H]4C[C@H](O)CC[C@]4(C)[C@H]3CC[C@]12C` [Lithocholic acid] returned a relative cell viability of 0.99.
